From PubChem BioAssay (NCATS)
Results filed as inconclusive are left out. Active and inactive are the calls of the source. The call rests on the fitted dose curve; in most records, active means well fitted curve in the direction sought with a large enough effect; inconclusive means small, poorly fitted or top-dose-only effect, or another doubt; inactive means no such curve, though single readings can be large; an effect the other way counts as inactive or inconclusive.

Tests used:
[1] = qHTS of pediatric cancer cell lines to identify multiple opportunities for drug repurposing: Confirmatory screen for Rh41 cells (AID 1347123);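 further: 48 h compound exposure; nearly all actives have a fitted effect of over 60% in size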
Outline: (§1)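 Cells (500-1,000/well) in growth media were settled 5 h at 37 degrees C, then given compounds for 48 h. Viability was read as CellTiter-Glo luminescence. Primary runs used MIPE at 11 points (0.78 nM-46 µM) and NPC at 8 points (0.59 nM-46 µM); follow-ups used 11 points.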

[2] = qHTS of pediatric cancer cell lines to identify multiple opportunities for drug repurposing: Confirmatory screen for RD cells (AID 1347124);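 further: cells exposed to compound for 48 h before viability readout; nearly all actives have a fitted effect of over 65% in size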
Outline: as §1

[3] = qHTS of pediatric cancer cell lines to identify multiple opportunities for drug repurposing: Confirmatory screen for Rh18 cells (AID 1347125); further: nearly all actives have a fitted effect of over 55% in size
Outline: as §1

[4] = qHTS of pediatric cancer cell lines to identify multiple opportunities for drug repurposing: Confirmatory screen for Rh30 cells (AID 1347126); further: nearly all actives have a fitted effect of over 55% in size
Outline: as §1

[5] = qHTS of pediatric cancer cell lines to identify multiple opportunities for drug repurposing: Confirmatory screen for Saos-2 cells (AID 1347127); further: nearly all actives have a fitted effect of over 60% in size
Outline: as §1

[6] = qHTS of pediatric cancer cell lines to identify multiple opportunities for drug repurposing: Confirmatory screen for OHS-50 cells (AID 1347128);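 further: compound exposure lasted 48 h at 37 degrees C; nearly all actives have a fitted effect of over 55% in size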
Outline: as §1

[7] = qHTS of pediatric cancer cell lines to identify multiple opportunities for drug repurposing: Confirmatory screen for SK-N-SH cells (AID 1347129);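 further: cells exposed to compound for 48 h before viability read; nearly all actives have a fitted effect of over 60% in size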
Outline: as §1

Measured: Potency
Potency means the concentration at half of the fitted maximal effect.

COC1=C2C[C@@H](C)C[C@H](OC)[C@@H](O)[C@@H](C)C=C(C)[C@H](OC(N)=O)[C@@H](OC)C=CC=C(C)C(=O)NC(=CC1=O)C2=O
active: [1] 2.33 µM | [2] 928 nM | [3] 2.08 µM | [4] 1.31 µM | [5] 0.928 µM | [6] 4.65 µM | [7] 2.35 µM

CCS(=O)(=O)Nc1ccc2[nH]c(O)c(C(=Nc3ccc(CN4CCCCC4)cc3)c3ccccc3)c2c1
active: [1] 0.522 µM | [2] 737 nM | [3] 4.65 µM | [4] 1.65 µM | [5] 0.737 µM | [6] 5.22 µM | [7] 0.332 µM

N#CNC(=NCCCCCCOc1ccc(Cl)cc1)Nc1ccncc1
active: [1] 0.0165 µM | [2] 36.9 nM | [3] 0.0465 µM | [4] 0.0185 µM | [5] 20.8 µM

O=C(C=CC#Cc1cccc(NS(=O)(=O)c2ccccc2)c1)NO
active: [1] 1.65 µM | [2] 5220 nM | [3] 2.33 µM | [5] 2.93 µM | [6] 5.85 µM | [7] 4.18 µM

CC(C=CC(=O)NO)=C[C@@H](C)C(=O)c1ccc(N(C)C)cc1
active: [1] 1.47 µM | [2] 1310 nM | [3] 0.928 µM | [5] 1.85 µM | [6] 1.47 µM | [7] 2.96 µM

CS(=O)(=O)N1CCc2c(-c3cnc(N)nc3)nc(N3CCOCC3)nc21
active: [1] 1.85 µM | [2] 1310 nM | [3] 1.85 µM | [5] 2.33 µM | [6] 2.93 µM | [7] 2.64 µM
